# “And” between values parts separate entries of the source, which are not always exact repeats. Equal values may be shown once. Results filed as inconclusive are left out. Where a structure was tested more than once in an assay, its records may differ in their call. The source made the active and inactive calls. The calls were made as follows: active = hit-call score of the fitted dose curve at least 0.9, where 1 is the maximum; inconclusive = response in the unintended direction; inactive = score below 0.9.
# Assay: CCTE_Shafer_MEA_dev_LDH: CCTE's Lactate Dehydrogenase Assay for Cytotoxicity in the Neural Network Formation Assay, Shafer Lab (AID 2284068);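 also: exposure for twelve days from plating with re-dosing on DIV 5 and 9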
# Method: CCTE_Shafer_MEA_dev assay is conducted using Axion Biosystems 48 well microelectrode array (MEA) plates and Maestro recording system. Each well of the MEA plate contains a grid of 16 microelectrodes embedded in the culture surface. Electrically active cells, such as neurons, can be cultured over the electrodes, and electrical activity in these cells can be recorded extracellularly. The spontaneous firing of neurons is captured from each electrode on a microsecond timescale providing both temporally and spatially precise data. […] The CCTE_Shafer_MEA_dev assay uses primary cultures of rat cortical neurons. Recordings are made on days post-plating 5, 7, 9 and 12. As these cultures mature over time, neural networks develop functional activity and form cohesive networks in which electrical activity can be highly coordinated. CCTE_Shafer_MEA_dev_LDH is 1 of 19 assay components of the CCTE_Shafer_MEA_dev assay. It measures the lactate dehydrogenase enzyme activity using spectrophotometry.Data from the assay component CCTE_Shafer_MEA_dev_LDH was analyzed into 1 assay endpoint. This assay endpoint, CCTE_Shafer_MEA_dev_LDH, was analyzed in the positive analysis fitting direction relative to DMSO as the negative control and baseline of activity. Using a type of viability reporter, loss-of-signal activity can be used to understand cell viability.
# On the day prior to culture, each well was coated thoroughly with 150 uL of 0.05% polyethyleneimine (PEI, Sigma Cat P3143) in 50 mM HEPES (Sigma Cat H7523) at a pH of 8. The plate was incubated at 37C for one hour. PEI was rinsed out with 500 uL of sterile water three times. Plates were stored at 4C until the day of culture. This culture was plated at a seeding density of 1.5 x 10^5 cells/well on a 48-well MEA plate, prepared as described above. Cells were administered via a 25 uL media/laminin ([…]; Sigma Cat L2020-1MG) drop directly onto the microelectrode array, as adding the cells with the laminin results in better attachment than pre-coating with laminin. After 2 hours, an additional 475 uL of cortical media was added and the cells returned to the incubator. Exposure starts at day 0 of plating and is continued over twelve days of network development until the experiment is terminated. Cells are fed with fresh medium on DIV 5 and 9, following the recordings on those days. The entire volume of media in the well is exchanged and any vehicle or compound treatment is renewed. Complete details are found in OP-NHEERL/ISTD/SBB/TJS/2015-03-r0 (available on request, email shafer.tim@epa.gov). Measurement of the electrical activity is non-invasive, and recordings can be made from the same plate over multiple different days of the culture. In cortical neurons, this allows for the measurement of extracellular action potentials over the period during which networks form in the MEA plate.
SMILES,AC50,outcome
CCN(CC)c1nc(C)cc(OP(=S)(OC)OC)n1,29.2 µM (active),
CO/N=C(/C1=NOCCO1)c1ccccc1Oc1ncnc(Oc2ccccc2Cl)c1F,643 nM (active) and 858 nM (active),
CCOP(=O)(OCC)Oc1nc(Cl)c(Cl)cc1Cl,610 nM (active) and 413 nM (active),inactive
C=C(C)CN(CC)c1c([N+](=O)[O-])cc(C(F)(F)F)cc1[N+](=O)[O-],14.5 µM (active),
COP(=S)(OC)Oc1ccc([N+](=O)[O-])c(C)c1,,inactive
O=C(Nc1ccccc1-c1ccc(Cl)cc1)c1cccnc1Cl,50 µM (active),inactive
Cc1c(COC(=O)[C@@H]2[C@H](/C=C(\Cl)C(F)(F)F)C2(C)C)cccc1-c1ccccc1,17.5 µM (active) and 11.2 µM (active),
CCCN(CC)CC1COC2(CCC(C(C)(C)C)CC2)O1 (stereo not given),0.168 µM (active),
CC(C)(C)C(=O)C(Oc1ccc(Cl)cc1)n1cncn1 (stereo not given),37.5 µM (active),
COP(=O)(OC)O/C(C)=C/C(=O)N(C)C,,inactive
CCNC(=O)NC(=O)C(C#N)=NOC,,inactive
COC(=O)N(C(=O)N1CO[C@@]2(C(=O)OC)Cc3cc(Cl)ccc3C2=N1)c1ccc(OC(F)(F)F)cc1,7.61 µM (active),
CS(=O)(=O)c1ccc(C(=O)C2C(=O)CCCC2=O)c([N+](=O)[O-])c1,,inactive
CC1(C)C(C(=O)OC(C#N)c2cccc(Oc3ccccc3)c2)C1(C)C (stereo not given),17.8 µM (active),
N#CN=C1SCCN1Cc1ccc(Cl)nc1,,inactive
O=C1C2CC=CCC2C(=O)N1SC(Cl)(Cl)Cl (stereo not given),15.9 µM (active) and 13.8 µM (active),
CC(C)=CC1C(C(=O)OCc2coc(Cc3ccccc3)c2)C1(C)C (stereo not given),14.1 µM (active),
CCSC(=O)N1CCCCCC1,,inactive
COP(=S)(OC)SCn1nnc2ccccc2c1=O,22.7 µM (active),
CN/C(=N\[N+](=O)[O-])NCc1cnc(Cl)s1,,inactive
CCOC(=O)C(C)OC(=O)c1cc(Oc2ccc(C(F)(F)F)cc2Cl)ccc1[N+](=O)[O-] (stereo not given),,inactive
CNC(=O)Oc1cccc2ccccc12,15 µM (active) and 25.1 µM (active),
CC1(C)C(C=C(Cl)Cl)C1C(=O)OC(C#N)c1cccc(Oc2ccccc2)c1 (stereo not given),,inactive

# Reference: PubChem BioAssay (EPA / NIEHS)
